NadD inh – NadD (S. aureus) enzyme inhibition | purified NadD enzyme, colorimetric absorbance read-out | inhibition, % at 20 µM | 360,000 compounds, 0.78% hits; in the data active = inhibition above about 26%
rCAG binder – r(CAG) repeat RNA binding; TO-PRO-1 dye displacement fluorescence; inhibition, % at 3 µM; 370,000 compounds, 1.3% hits;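 active = inhibition above the plate cutoff, the mean of all test compounds on that plate plus 3 SD, cut at about 35% in these data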;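 note: 0% = DMSO alone and 100% = 100 µM mitoxantrone as full dye displacement; higher means more dye released from RNA so lower well fluorescence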
MsrA act – bovine methionine sulfoxide reductase A activation | purified bovine MsrA, absorbance read-out | activation, % at 10.6 µM | 360,000 compounds, 0.3% hits | AID 602163; in the data active = activation above about 7.5%;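 note: 0% = vehicle and 100% = reference activator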
MsrA inh – inhibitors of bovine MsrA; inhibition, % at 15.5 µM; 360,000 compounds, 0.75% hits; AID 651718; purified bovine MsrA, absorbance read-out; in the data active = inhibition above about 4.5%;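 note: 0% = vehicle wells with enzyme and 100% = reference inhibitor wells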
MsrA activ conf – bovine methionine sulfoxide reductase A activation confirmed | 1,000 compounds, 12% hits | purified bovine MsrA, absorbance read-out | activation, % at 10.6 µM | AID 602270 | shares compounds with MsrA act; in the data active = activation above about 4%;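 note: enzyme coupled to thioredoxin and thioredoxin reductase with NADPH; 0% = vehicle wells and 100% = reference activator wells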
* marks the source's active call; other numbers are inactive results; / = no result shown. The list is not random: actives were taken first. Their share in the collection is about 2.7%.

SMILES	NadD inh	rCAG binder	MsrA act	MsrA inh	MsrA activ conf
CCOC(=O)C1=C[C@@H](CC)N(S(=O)(=O)c2ccc(C)cc2)[C@H]1c1cccc(Cl)c1	1.5	1.2	-1.9	0.0	/
COc1ccc(-c2nn(-c3ccccc3)cc2C=O)cc1[N+](=O)[O-]	-3.9	2.5	-1.6	-1.2	/
O=C(NC1CCC(=O)N(CCOc2ccccc2)CC1)OCc1ccccc1 (centres undefined)	-3.0	-11.2	-3.2	0.6	/
CC(=O)CNc1ccc(S(=O)(=O)N/N=C/c2ccccc2)cc1	-0.8	1.1	-7.7	0.9	/
Cc1cc(CNC[C@H]2O[C@@H](n3cnc(C(N)=O)n3)[C@H](O)[C@@H]2O)c(C)n1-c1cccnc1	2.7	3.6	-5.3	0.9	/
CC(C)COC(=O)c1ccc(N2C(=O)c3ccccc3C2=O)cc1	-8.2	-5.1	7.9*	-1.3	5.5*
Cc1cc(C)c(S(=O)(=O)c2ccccc2)c(N2CCOCC2)n1	-1.1	1.4	-0.7	0.3	/
O=C(O)Cc1c(C(=O)O)nnn1-c1ccc(Cl)cc1Cl	-1.5	-4.1	-2.4	0.2	/
Cc1nnc(Nc2ccc(F)cc2)c2ccccc12	-3.7	1.7	2.8	1.1	/
COc1ccc(/C=N/NC(=O)C(=O)/C=C2\NC3(CCCC3)Cc3ccccc32)cc1	7.4	12.7	2.2	1.9	/
O=C1N[C@@H](Cc2ccccc2)COC(=O)[C@H](Cc2ccc(F)cc2)C/C=C\C[C@H]1CC(=O)N(CCO)Cc1ccccc1	-1.6	5.5	18.7*	-1.6	-1.3
Cc1ccc2c(c1)c1c(c(=O)n(-c3ccccc3C)c(=O)n1CC(=O)NCC1CCCO1)n2C (centres undefined)	8.3	-1.8	-0.8	1.6	/
O=C(CNc1ccc2ccccc2c1)N/N=C/c1ccc([N+](=O)[O-])o1	13.8	23.1	8.3*	2.2	-0.8
O=C(NN=Cc1cc(Cl)ccc1[N+](=O)[O-])c1cccc2ccccc12	7.7	11.1	-2.5	-0.5	/
S=c1[nH]nc(-c2ccccn2)n1/N=C/c1cccc2ccccc12	9.2	1.9	-6.6	0.7	/
CCCN(CCC)S(=O)(=O)c1ccc(C(=O)Nc2nnc(-c3cccc(OC)c3)o2)cc1	18.6	7.7	-0.3	0.4	/
CC1(C)CC(=O)C(C(N)=NC(=O)c2ccc([N+](=O)[O-])cc2)=C(O)C1	-2.1	-0.6	17.0*	-0.8	-1.4
NC(=O)C1CCN(C(=O)c2ccc([N+](=O)[O-])cc2NC(=O)c2cccs2)CC1	-5.2	4.0	-9.6	-0.8	/
O=C(COC(=O)c1ccc(Cl)c(S(=O)(=O)N2CCN(c3ccc(F)cc3)CC2)c1)Nc1cccc(Cl)c1	18.8	5.5	11.7*	-0.6	1.4
Cn1nc(N)nc1N1CCN(c2ccc(F)cc2)CC1	-2.9	-1.4	8.0*	-0.6	-1.2
Nc1ccccc1SC(CC(=O)c1ccccc1)c1ccccc1 (centres undefined)	0.6	/	7.9*	/	-0.4
COc1ccc(OC)c(/C=N/N(CCC#N)C2=NS(=O)(=O)c3ccccc32)c1	-8.4	-1.2	7.9*	0.1	5.3*
O=C1CCN(Cc2ccccc2)S(=O)(=O)c2ccc(F)cc21	-2.0	-2.9	-3.0	0.3	/
CO/N=C/c1ccc(N2CCCC2)c([N+](=O)[O-])c1	-5.8	-2.7	17.2*	2.9	5.8*
CC1=Nc2ccccc2N=C(NC(=O)c2ccccc2)C1c1ccccc1 (centres undefined)	-4.7	-2.7	-4.5	-0.8	/
SMILES	NadD inh	rCAG binder	MsrA act	MsrA inh	MsrA activ conf
CC1CCc2cc(F)ccc2N1C(=O)CCC(=O)O (centres undefined)	-5.9	2.6	9.8*	-1.3	1.6
Cc1no[n+]([O-])c1COc1cccc(/C=N/Nc2nncn2N)c1	-0.4	4.6	11.9*	1.3	-3.1
CC1=C(C(N)=O)C(c2ccc(Cl)c(Cl)c2)n2ncnc2N1 (centres undefined)	1.2	-0.3	7.9*	0.5	-0.9
CS(=O)(=O)N(CC(=O)N1CCOCC1)c1cccc(F)c1	-7.7	-0.8	9.2*	-0.5	-1.0
COc1ccc(S(=O)(=O)N2CCC(C(=O)N3CCOCC3)CC2)cc1Cl	-2.9	-3.9	8.0*	-0.3	-3.2
CCC(C)c1ccc2oc(-c3ccc(NC(=O)c4ncn[nH]4)cc3)nc2c1 (centres undefined)	16.1	10.7	-4.6	0.3	/
Cc1cccc(NC(=S)N(Cc2ccc(Cl)cc2)Cc2ccc(C(=O)O)cc2)c1	0.5	27.1	-3.0	-0.8	/
CN(C)C(CNC(=O)C1CCN(S(=O)(=O)c2cc(Cl)ccc2Cl)CC1)Cc1ccccc1 (centres undefined)	-7.9	-1.0	-2.2	0.3	/
CC1(C)Oc2nc3ccccc3n2/C1=C\C#N	5.3	2.3	8.0*	0.2	-1.8
Cc1ccc(C)c(S(=O)(=O)NCC(=O)Nc2ccc3c(c2)OCO3)c1	-3.7	-6.1	-5.8	0.9	/
O=C(NCCc1ccc(Cl)cc1)C(=O)Nc1cc2c3c(c1)CC(=O)N3CCC2	1.8	6.6	16.7*	0.1	-1.9

Bioassay records as filed in PubChem BioAssay.
